Measurements: PubChem BioAssay (EPA / NIEHS)
Values joined by “and” are separate entries in the source; they are usually repeats but may differ in a detail not shown here. Equal values may be shown once. Results filed as inconclusive are left out. Some compounds were tested as several samples or in several runs, with calls that do not always agree. Active and inactive are the calls of the source. How the source made its calls, unless noted: active means hit-call score of the fitted dose curve at least 0.9, where 1 is the maximum; inactive means score below 0.9.

Legend:
[1] = molecular target: human Vitamin D Receptor (VDR), VDR (gene 7421) (UniProt P11473); assay: ATG_VDR_TRANS: Attagene TRANS-FACTORIAL HepG2 Assay for human Vitamin D Receptor (VDR) (AID 2283022; active means hit-call score of the fitted dose curve at least 0.9, where 1 is the maximum)
human Vitamin D Receptor (VDR), VDR (gene 7421), sequence (P11473 whole entry, looked up, the tested form may be a part): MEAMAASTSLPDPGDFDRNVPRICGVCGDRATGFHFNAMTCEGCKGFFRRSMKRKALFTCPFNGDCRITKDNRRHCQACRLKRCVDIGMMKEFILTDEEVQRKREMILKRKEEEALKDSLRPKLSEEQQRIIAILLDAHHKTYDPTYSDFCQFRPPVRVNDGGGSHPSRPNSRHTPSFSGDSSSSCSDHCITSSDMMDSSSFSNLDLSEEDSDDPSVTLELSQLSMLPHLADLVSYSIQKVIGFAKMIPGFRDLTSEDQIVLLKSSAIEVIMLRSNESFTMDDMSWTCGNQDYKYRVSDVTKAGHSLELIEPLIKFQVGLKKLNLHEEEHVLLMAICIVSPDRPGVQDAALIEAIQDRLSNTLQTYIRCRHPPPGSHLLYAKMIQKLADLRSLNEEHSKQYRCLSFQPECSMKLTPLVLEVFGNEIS
How it was run: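 HepG2 cells were transiently transfected with multiple GAL4-UAS reporter units, so signal reflects exogenous chimeric receptor-Gal4 activity. After 24 h compound exposure, reporter mRNA was measured by RT-PCR, fluorescent labelling and capillary electrophoresis, fitted for gain of signal versus DMSO.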

[2] = read-out: Interleukin-8 (IL8), CXCL8 (gene 3576); assay: BSK_3C_IL8: BioMAP Diversity Plus: 3C Assay for Interleukin-8 (IL8) Biomarker Activity (AID 2283020); conditions: primary human endothelial cells (HUVEC); actives raise or lower the signal
How it was run: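 Human vascular endothelial cells (umbilical vein) in the 3C system; IL-8 level detected by ELISA at 24 h post-dose, with DMSO as baseline.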

[3] = read-out: Monokine induced gamma interferon (MIG), CXCL9 (gene 4283); assay: BSK_3C_MIG: BioMAP Diversity Plus: 3C Assay for Monokine induced gamma interferon (MIG) Biomarker Activity (AID 2283021); conditions: primary human endothelial cells (HUVEC); actives raise or lower the signal;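 on AC50: MIG protein level measured by immunoassay in the treated endothelial cultures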
How it was run: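 After 24 h of treatment, human umbilical vein endothelial cultures (3C system) had their MIG biomarker level determined by ELISA, with DMSO serving as negative control.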

[4] = BSK_3C_SRB: Viability Assessment in the BioMAP Diversity Plus: 3C Assay (AID 2283023); conditions: primary human endothelial cells (HUVEC);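 further: fitted both ways against DMSO so a hit may be signal rise or drop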
How it was run: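 Primary human umbilical vein endothelial cells in the 3C system were read 24 h after compound dosing. Total protein was stained with 0.1% sulforhodamine B after 10% TCA fixation and read at 560 nm, with bidirectional fitting against DMSO as baseline.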

[5] = read-out: Matrix Metallopeptidase 1 (MMP1), MMP1 (gene 4312); assay: BSK_BE3C_MMP1: BioMAP Diversity Plus: BE3C Assay for Matrix Metallopeptidase 1 (MMP1) Biomarker Activity (AID 2283024); conditions: primary human bronchial epithelial cells; actives raise or lower the signal
How it was run: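 Dose cells, wait 24 h, run MMP1 ELISA; cells are human bronchial epithelial primaries. Both increases and decreases relative to DMSO counted.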

[6] = BSK_4H_SRB: Viability Assessment in the BioMAP Diversity Plus: 4H Assay (AID 2283027); conditions: primary human endothelial cells (HUVEC);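 further: cells exposed to compound for 24 h before staining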;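 on AC50: curves fitted both ways versus DMSO so AC50 may be loss or gain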
How it was run: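 Human umbilical vein endothelial cells were dosed with chemical and, after 24 h, fixed with 10% TCA, stained with 0.1% sulforhodamine B, and read at 560 nm to give total protein as a cytotoxicity measure. Bidirectional fitting relative to DMSO control.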

[7] = BSK_BE3C_SRB: Viability Assessment in the BioMAP Diversity Plus: BE3C Assay (AID 2283028); conditions: primary human bronchial epithelial cells;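 on AC50: fitted both ways so AC50 may mark signal gain or loss versus DMSO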
How it was run: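 Human primary bronchial epithelial cells were exposed to test chemicals for 24 h. Total protein in parallel cultures was then measured by staining with 0.1% sulforhodamine B after 10% TCA fixation, with absorbance read at 560 nm. Activity was fitted bidirectionally against DMSO.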

[8] = read-out: Thrombomodulin, THBD (gene 7056); assay: BSK_3C_Thrombomodulin: BioMAP Diversity Plus: 3C Assay for Thrombomodulin Biomarker Activity (AID 2283029); conditions: primary human endothelial cells (HUVEC); actives raise or lower the signal
How it was run: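 Thrombomodulin ELISA, human primary HUVEC, 24 h post-dose; data fitted in both directions relative to DMSO.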

[9] = read-out: Urokinase-type plasminogen activator receptor (uPAR), PLAUR (gene 5329); assay: BSK_4H_uPAR: BioMAP Diversity Plus: 4H Assay for Urokinase-type plasminogen activator receptor (uPAR) Biomarker Activity (AID 2283030); conditions: primary human endothelial cells (HUVEC); actives raise or lower the signal
How it was run: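 Primary human umbilical vein endothelial cells were exposed to chemical for 24 h before cell-surface uPAR was quantified by ELISA. Activity was fitted bidirectionally against the DMSO negative control baseline.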

[10] = read-out: Vascular endothelial growth factor receptor 2 (Homo sapiens) (UniProt P35968); assay: BSK_4H_VEGFRII: BioMAP Diversity Plus: 4H Assay for Vascular endothelial growth factor receptor 2 (VEGFR2) Biomarker Activity (AID 2283031); conditions: primary human endothelial cells (HUVEC); actives raise or lower the signal
How it was run: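 Primary human umbilical vein endothelial cells in the BioMAP 4H system were dosed with test chemical, and 24 h later VEGFRII was measured by ELISA. Activity was fitted bidirectionally against DMSO as negative control and baseline.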

[11] = read-out: Human Leukocyte Antigen - DR isotype (HLADR), HLA-DRA (gene 3122); assay: BSK_BE3C_HLADR: BioMAP Diversity Plus: BE3C Assay for Human Leukocyte Antigen - DR isotype (HLADR) Biomarker Activity (AID 2283032); conditions: primary human bronchial epithelial cells; actives raise or lower the signal
How it was run: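 Signal came from an ELISA for HLA-DR in human bronchial epithelial primary cells harvested 24 h after treatment; gain- and loss-of-signal fitting used DMSO controls as reference.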

[12] = read-out: Vascular cell adhesion molecule 1 (VCAM1), VCAM1 (gene 7412); assay: BSK_4H_VCAM1: BioMAP Diversity Plus: 4H Assay for Vascular cell adhesion molecule 1 (VCAM1) Biomarker Activity (AID 2283033); conditions: primary human endothelial cells (HUVEC); actives raise or lower the signal
How it was run: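 Endpoint derived from bidirectional fitting against DMSO controls of VCAM-1 ELISA signal in umbilical vein endothelial cells sampled at 24 h following treatment.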

[13] = read-out: Interferon-gamma inducible Protein 10 (IP10), CXCL10 (gene 3627); assay: BSK_BE3C_IP10: BioMAP Diversity Plus: BE3C Assay for Interferon-gamma inducible Protein 10 (IP10) Biomarker Activity (AID 2283034); conditions: primary human bronchial epithelial cells; actives raise or lower the signal
How it was run: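 Using primary human bronchial epithelial cultures, the assay captures IP-10 by ELISA one day (24 h) after exposure. Parallel SRB staining of total protein flags overt cytotoxicity. Fits run bidirectionally relative to DMSO.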

[14] = read-out: Plasminogen activator inhibitor-1 (PAI1), SERPINE1 (gene 5054); assay: BSK_BE3C_PAI1: BioMAP Diversity Plus: BE3C Assay for Plasminogen activator inhibitor-1 (PAI1) Biomarker Activity (AID 2283037); conditions: primary human bronchial epithelial cells; actives raise or lower the signal
How it was run: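 PAI-1 biomarker levels in treated human bronchial epithelial cells are determined by ELISA at 24 h. Both increases and decreases relative to DMSO are fitted.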

[15] = read-out: urokinase plasminogen activator (uPA), PLAU (gene 5328); assay: BSK_BE3C_uPA: BioMAP Diversity Plus: BE3C Assay for urokinase plasminogen activator (uPA) Biomarker Activity (AID 2283038); conditions: primary human bronchial epithelial cells; actives raise or lower the signal
How it was run: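 Human primary bronchial epithelial cells were exposed to chemical for 24 h, then uPA levels were measured by ELISA. Responses were fitted bidirectionally against DMSO as negative control and baseline. Parallel SRB staining of total protein gauged overt cytotoxicity.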

[16] = read-out: Urokinase-type plasminogen activator receptor (uPAR), PLAUR (gene 5329); assay: BSK_BE3C_uPAR: BioMAP Diversity Plus: BE3C Assay for Urokinase-type plasminogen activator receptor (uPAR) Biomarker Activity (AID 2283039); conditions: primary human bronchial epithelial cells; actives raise or lower the signal
How it was run: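 A uPAR ELISA serves as the readout, taken 24 h after treating primary human bronchial epithelial cells. Responses in either direction are fitted against DMSO, which defines baseline activity.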

[17] = read-out: Monokine induced gamma interferon (MIG), CXCL9 (gene 4283); assay: BSK_BE3C_MIG: BioMAP Diversity Plus: BE3C Assay for Monokine induced gamma interferon (MIG) Biomarker Activity (AID 2283035); conditions: primary human bronchial epithelial cells; actives raise or lower the signal
How it was run: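 ELISA read-out of MIG in human lung bronchial epithelial primary cultures, 24 h post-dosing. Bidirectional curve fit vs DMSO baseline.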

[18] = BSK_3C_Vis: BioMAP Diversity Plus: 3C Assay for Morphology Visualization (AID 2283025); conditions: primary human endothelial cells (HUVEC);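 further: light microscopy image of cell morphology used as background control; fitted both ways so gain or loss versus DMSO counts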
How it was run: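 Endothelial cells from human umbilical vein were treated with test chemicals for 24 h and inspected by light microscopy for changes in cell conformation.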

[19] = read-out: Transforming growth factor beta 1 (TGFb1), TGFB1 (gene 7040); assay: BSK_BE3C_TGFb1: BioMAP Diversity Plus: BE3C Assay for Transforming growth factor beta 1 (TGFb1) Biomarker Activity (AID 2283036;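 further: TGF-b1 protein level measured by ELISA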); conditions: primary human bronchial epithelial cells; actives raise or lower the signal
How it was run: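 In this human primary bronchial epithelial system, an ELISA quantified TGF-b1 one day after dosing. Endpoint changes in either direction were fitted relative to DMSO.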

Measured: AC50

Cc1cccc(C)n1
inactive: [1]

CCCC(=O)OCC(COC(=O)CCC)OC(=O)CCC
inactive: [1]

O=S(=O)(O)c1ccc(Cl)cc1
inactive: [1]

NC(=O)C(F)(F)C(F)(F)C(F)(F)C(F)(F)C(F)(F)C(F)(F)C(F)(F)F
not listed: [1] | [17] | [18] | [19]
inactive: all other assays above

CC(C)(C)c1cc(Cc2cc(C(C)(C)C)c(O)c(C(C)(C)C)c2)cc(C(C)(C)C)c1O
inactive: [1]

O=S(=O)(Cl)C(F)(F)C(F)(F)C(F)(F)C(F)(F)C(F)(F)C(F)(F)C(F)(F)C(F)(F)F
active: [2] 30 µM and 35.3 µM | [4] 49.3 µM and 55.6 µM | [5] 7.12 µM and 7.23 µM | [6] 45.9 µM | [7] 43.9 µM and 30.7 µM | [8] 30 µM and 44.8 µM | [9] 12.1 µM | [11] 44.8 µM and 46.8 µM | [13] 40.2 µM and 37 µM | [17] 55.8 µM and 53.6 µM | [14] 45.8 µM and 47.4 µM | [15] 55.2 µM | [16] 51.7 µM and 51.6 µM
inactive: [3] | [6] | [9] | [10] | [12] | [15]

c1ccc(C[P+](c2ccccc2)(c2ccccc2)c2ccccc2)cc1
inactive: [1]

CO[Si](CCCOCC1CO1)(OC)OC (configuration not stated)
inactive: [1]

Cc1ccc2c(c1)OCC(=O)CO2
inactive: [1]

CCn1c2ccccc2c2ccccc21
inactive: [1]

CCOCOCC
inactive: [1]

C=C(C)C(=O)OCC(F)(F)C(F)(F)C(F)(F)C(F)F
active: [8] 21.8 µM
inactive: [2] | [3] | [4] | [5] | [6] | [7] | [8] | [9] | [10] | [11] | [12] | [13] | [14] | [15] | [16]

CCCCOC(=O)C(C)O (configuration not stated)
inactive: [1]

CCCCCCCCCCCCC[N+](C)(C)Cc1ccccc1
inactive: [1]

CCCCCCCCCCCC(=O)Cl
inactive: [1]

OCCCc1cccnc1
inactive: [1]

COCCOCCC[Si](C)(O[Si](C)(C)C)O[Si](C)(C)C
inactive: [1]

CCCCCCCCCc1ccc(OCCO)cc1
inactive: [1]

CCCCC(CC)COC(=O)c1ccc(N(C)C)cc1 (configuration not stated)
inactive: [1]

CC(C)C(=O)OCc1ccccc1
inactive: [1]

CCOC(OCC)OCC
inactive: [1]

CC(C)CC=C(C=O)c1ccccc1
inactive: [1]

CCOC(C=C(C)CCC=C(C)C)OCC
active: [2] 29.8 µM | [3] 36 µM | [4] 31.2 µM | [18] 37.1 µM | [6] 31 µM | [8] 3.97 µM | [9] 35.2 µM | [12] 31.5 µM
not listed: [1] | [10] | [17]
inactive: all other assays above

CCN=c1cc2oc3cc(NCC)c(C)cc3c(-c3ccccc3C(=O)OCC)c-2cc1C
inactive: [1]

CCCCCCCCCCCCCC[P+](CCCC)(CCCC)CCCC
inactive: [1]
